# Source: patent publication US20150152398, “Endoribonuclease and Methods of Use Thereof” (The Regents of the University of California, published 2015)
# Target: T1, TtCas6A (TTHA0078, Cas6) (Thermus thermophilus HB8)
# T1 chain: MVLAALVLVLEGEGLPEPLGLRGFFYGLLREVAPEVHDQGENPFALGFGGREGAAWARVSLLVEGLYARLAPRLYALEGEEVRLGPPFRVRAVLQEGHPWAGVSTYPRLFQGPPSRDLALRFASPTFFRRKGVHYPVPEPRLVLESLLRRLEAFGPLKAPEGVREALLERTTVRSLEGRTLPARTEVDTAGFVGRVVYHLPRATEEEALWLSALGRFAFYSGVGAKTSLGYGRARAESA
# Test: EMSA; closing base pair; Kd in FIG. 24C only
# Details: chain copies: 2 stated (dimer in solution); hairpin; ssRNA; [20,25]
# From the text: FIG. 22 illustrates that TtCas6A and TtCas6B both cleave repeats R1 and R3 and retain their cleaved products. (A) Sequences and predicted secondary structures of T. thermophilus CRISPR repeats. Sites of cleavage are indicated with blue arrows. TtCas6e (TTHB192) cleaves repeat R2, while TtCas6A (TTHA0078) and TtCas6B (TTHB231) both cleave repeats R1 and R3. (B) Cleavage product binding affinities of TtCas6A and TtCas6B enzymes. Maltose binding protein (MBP)-fused TtCas6A or TtCas6B were bound to in 5′-radiolabelled, vitro transcribed R1 and R3 RNAs. Bound and unbound fractions were resolved by electrophoresis on a native polyacrylamide gel and visualized by phosphorimaging. The data for these and all subsequent binding assays were fit with standard binding isotherms (solid line). […] RNA cleavage was monitored using denaturing polyacrylamide gel electrophoresis. […]
# To test the importance of the stem sequence for substrate RNA recognition by TtCas6A, a series of EMSAs was performed using R1 repeat-derived RNAs that carried single base pair substitutions (C-G→A-U). […] This is consistent with the observation that the lower three C-G base pairs are specifically read out by Arg129. The binding defect observed upon mutation of the closing (uppermost) base pair could be due to loss of stability of the stem-loop structure, which is determined by the closing base-pair (Serra et al, 1993). […]
row,Sequence,binding signal
1,GUUGCAAGGGAUUGAGCCCAGUAAUGGGAU,~5 fold lower affinity than wild-type RNA
